IMPase Li inh = IMPase inhibition in cells with lithium potentiation | CHO-M1 cells, IP1 TR-FRET (IP-One), carbachol + lithium | Potency, µM (series often up to 59.4 µM), inactives show at the top dose activity, negative = IMPase inhibition, most hits filed as inhibitors | 0.35% of 210,000 active | AID 1457;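 note: IP1 builds up when IMPase is blocked and the TR-FRET signal falls; potency is the fitted concentration of half-maximal effect; plate controls were basal vehicle for no effect and high inhibitor control for full effect; nearly all actives have a fitted effect of over 50% in size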
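IP1 accumulation measured by competitive TR-FRET in lysed CHO-M1 cells after 30 min compound exposure at 37C, with a small lithium addition to potentiate weak responses. Hill-equation AC50 from ratio and donor-channel data.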
ALDH1A1 block = inhibitors of human aldehyde dehydrogenase 1A1; P00352; Purified ALDH1A1, NADH fluorescence, propionaldehyde substrate; Potency, µM (series often up to 75.3 µM), without a hit: at the top dose activity, negative = inhibition, usual class: inhibitors; 7.3% of 220,000 active; active = well fitted inhibition curve with a large enough effect, not every such curve was filed as active; inconclusive = small, poorly fitted or top-dose-only effect, or another doubt; inactive = no such curve, though single readings can be large or run the other way;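 note: potency is the fitted concentration of half-maximal effect; plate controls were no enzyme wells and a reference inhibitor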
PNC inhibitor = inhibitors of perinucleolar compartment assembly; 3.1% of 140,000 active; PC3M PTB-GFP, PNC prevalence imaging, 16 h; active compounds read low; activity change (PNC), negative = inhibition, % at 10 µM; AID 2417;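 active = readout at or below -70, meaning at least 70% loss of cells showing the perinucleolar compartment, a nuclear body marking cancer cells; inconclusive = readout between -30 and a set limit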;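 note: plate controls were DMSO wells for no effect and camptothecin positive control wells for full effect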
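Compounds are pinned in duplicate onto adhered PC3M cells stably expressing GFP-tagged PTB and incubated 16 h at 37 C. Cells are then fixed, nuclei stained with Hoechst, and PNC-positive cells counted.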
12-hLO inh = 12-hLO (ALOX12) enzyme inhibition; P18054; purified 12-hLO, xylenol orange hydroperoxide absorbance; Potency, µM (series often up to 57.1 µM), inactives show top-dose activity change, negative = inhibition, hits mostly inhibitors; 0.12% of 150,000 active; AID 1452; note: potency is the fitted concentration of half-maximal effect; nearly all actives have a fitted effect of over 55% in size
Target sequence (P18054 whole entry, looked up): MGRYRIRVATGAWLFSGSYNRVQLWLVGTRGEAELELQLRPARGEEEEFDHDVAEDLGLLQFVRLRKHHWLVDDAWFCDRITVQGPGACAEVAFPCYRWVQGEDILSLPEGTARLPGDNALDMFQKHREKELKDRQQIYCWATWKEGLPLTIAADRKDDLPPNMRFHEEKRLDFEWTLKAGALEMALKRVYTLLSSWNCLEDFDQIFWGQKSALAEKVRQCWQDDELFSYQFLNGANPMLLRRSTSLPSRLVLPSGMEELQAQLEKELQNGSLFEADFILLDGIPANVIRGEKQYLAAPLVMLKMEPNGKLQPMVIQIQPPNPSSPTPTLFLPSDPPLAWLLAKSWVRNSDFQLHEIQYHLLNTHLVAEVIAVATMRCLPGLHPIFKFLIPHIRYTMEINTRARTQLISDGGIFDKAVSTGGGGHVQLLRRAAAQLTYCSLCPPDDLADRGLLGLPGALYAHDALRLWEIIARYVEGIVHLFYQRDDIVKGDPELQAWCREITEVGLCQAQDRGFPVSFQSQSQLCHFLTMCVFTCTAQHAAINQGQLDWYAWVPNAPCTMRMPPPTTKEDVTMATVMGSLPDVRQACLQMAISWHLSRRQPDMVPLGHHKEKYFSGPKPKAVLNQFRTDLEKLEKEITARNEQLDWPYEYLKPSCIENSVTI
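Purified human 12hLO (150 nM), preincubated 15 min with compound, then 40 uM arachidonic acid for 30 min, room temperature, Hepes pH 7.0 with 0.01% Triton X-100. Hydroperoxide detected by ferrous iron/xylenol orange; 573/405 nm absorbance ratio gives reaction progress.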
IMPase inh = cell-permeable inhibitors of inositol monophosphatase (IMPase). P97697. CHO-M1 cells, IP1 accumulation, HTRF TR-FRET ratio. inhibition (IP1 accumulation), % at 46.1 µM. 120,000 tested, under 10 active. AID 901; active = well fitted curve in the direction sought with a large enough effect in the signal ratio, not every such curve was filed as active; inconclusive = small, poorly fitted or top-dose-only effect, or a change in a side signal; inactive = no such curve, though single readings can be large or run the other way; the % refers to the signal ratio;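 note: cells stimulated with carbachol in lithium chloride buffer; plate controls were DMSO basal wells for no effect and reference inhibitor wells for full effect; higher means more IMPase inhibition seen as more IP1 and lower FRET ratio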
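CHO-M1 cells (CHO stably expressing M1 receptor), compound up to 46 uM final, stimulated with carbachol (50 uM as added) in buffer with 50mM LiCl, pH 7.4, 30 min at 37C. Cytosolic IP1 read by TR-FRET; AC50 from Hill fits.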
HPGD block = HPGD (human) dehydrogenase inhibition; purified HPGD, NADH fluorescence kinetic, PGE2 substrate; AID 894; 4.3% of 150,000 active; P15428; Potency, µM, for the others: at the top dose activity change, negative = inhibition, hits mostly inhibitors; active = well fitted inhibition curve with a large enough effect, not every such curve was filed as active; inconclusive = small, poorly fitted or top-dose-only effect, or another doubt; inactive = no such curve, though single readings can be large or run the other way; note: potency is the fitted concentration of half-maximal effect
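20 nM HPGD preincubated 15 min at room temperature with compound in 50 mM Tris-HCl pH 8, 0.01% Tween 20. Started with 1 mM NAD+ and 30 uM prostaglandin E2; NADH fluorescence (360/450 nm) read 5 times over 30-s intervals, last minus first.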
The depositor's hits bear a star; ? = inconclusive; / = not tested or not shown; ! = not active in a repeat; [ ] = dose if it differs, or a comment. In the library only some 11% were active in any assay of this set; here they are far more common. Unless noted, calls come from the whole dose curve; as a rule, active = well fitted curve in the direction sought with a large enough effect; inconclusive = small, poorly fitted or top-dose-only effect, or another doubt; inactive = no such curve, though single readings can be large; an effect the other way counts as inactive or inconclusive. Unless noted, % is set by controls: 0 for no effect and ±100 for the full control effect.

SMILES	IMPase Li inh	ALDH1A1 block	PNC inhibitor	12-hLO inh	IMPase inh	HPGD block
O=C1c2ccccc2C(=O)N1c1ccc(Cc2ccc(N3C(=O)c4ccccc4C3=O)cc2)cc1	15%	-1%[13.5 µM]	/	3%[11.4 µM]	/	2%
CCCCC/C=C\C[C@@H](O)/C=C/C=C/C=C/[C@@H](O)CCCC(=O)O	6%	4%	/	0%	/	-6%
O=C(O)C=C1C2CC3CC(C2)CC1C3	3%[38.3 µM]	-1%	-82*	-5%	1	5%
Cc1cc2c(nc1C)CCCCN2C[C@H](C)O/N=C1/[C@H]2O[C@@H]2[C@@H](O)[C@H]2[C@H]1CCn1c(=O)n(-c3ccccc3)c(=O)n12	/	-10%[13.5 µM]	/	/	/	/
Cc1cccc([C@@H]2CN(C)CCc3c2cc(O)c(O)c3Cl)c1	12%	-8%	/	-26%	10	-1%
O=C1c2sc3nc4ccccc4n3c2C(=O)N1c1ccccc1Cl	22%[38.3 µM]	16µM*	20	-12%	-10	14µM*
Cc1ccc(-n2nc3ccc(NC(=S)NC(=O)/C=C/c4ccco4)cc3n2)cc1	-21%	3%	-18	0%	/	-18%
COc1ccc(-c2oc(NC(=O)CCl)c(C#N)c2-c2ccc(OC)cc2)cc1	46%[38.3 µM]	2.5µM*	25	-3%	-8	-16%
Cc1cc(C)c(S(=O)(=O)NCCc2cc3ccc(C)cc3[nH]c2=O)c(C)c1	/	/	/	/	21	/
O=C(c1ccc(S(=O)(=O)Cc2cc(F)ccc2F)c([N+](=O)[O-])c1)N1CCCC1	-12%	8.9µM*	/	/	/	/
COC(=O)c1sc(=S)n(-c2ccccc2OC)c1N	-2%[38.3 µM]	7%	47	4%	1	14µM*
CCc1oc2ccccc2c1C(=O)c1cc(Br)c(O)c(Br)c1	-19%	-9%[13.5 µM]	26	-17%	-17[20.6 µM]	18µM*!
CCc1ccc(/C=C/C(=O)c2cc(Br)ccc(=O)c2O)cc1	11%[38.3 µM]	?	36	?	1	16µM*
CC(=O)c1ccc(N2CCN(CC(=O)Nc3cc(C)on3)CC2)cc1	-6%	1%	/	/	/	/
CCOC(=O)c1ccc(NC(=O)CSCCC(=O)O)cc1	1%	32µM*	/	/	/	/
CNc1cc([N+](=O)[O-])ccc1N/C=C/C(=O)c1ccc2c(c1)OCO2	-2%	13µM*	-118*	-3%	/	-16%
CC(=O)Nc1sc(/C(C#N)=C/c2ccc(Cl)c(Cl)c2)nc1-c1ccc(C)cc1	13µM*	-14%	?	4%	/	-27%
O=C(COc1ccccc1Cl)NC(=S)N1CCc2ccccc21	1%[38.3 µM]	-6%	?	-10%	4	20µM*
O=[N+]([O-])c1ccc(N2CCN(C(=S)NC3CCCCC3)CC2)cc1	4%[38.3 µM]	5µM*	-10	?	21	-21%
CC(=O)N1C(=O)/C(=C2\SC(=S)N(c3c(C)n(C)n(-c4ccccc4)c3=O)C2=O)c2ccccc21	4%	10µM*	-18	-4%	5	-4%
COc1cc(C(=O)N2CCN(c3cc(Cl)ccc3Cl)CC2)cc(OC)c1OC	20%	-7%	-88*	5%	5	1%
CCOC(=O)C1=C(O)C(=O)N(Cc2ccccc2)CC1	-1%	-5%	/	/	/	/
COc1cccc(C(=O)CN2C(=O)C(C)(C)Oc3ccc(C(=O)N4CCCCCC4)cc32)c1	27%[38.3 µM]	?	22	-6%	13	2.2µM*
CCOC(=O)c1cnc2c(C)c(Cl)ccc2c1Nc1ccc(N2CCOCC2)cc1	/	/	/	/	-7	/
COc1cc2c(cc1NC(=O)C(C)OC(=O)C1CC(=O)N(Cc3ccco3)C1)oc1ccccc12 (stereo not given)	40%[38.3 µM]	-10%	38	5%	13	28µM*
SMILES	IMPase Li inh	ALDH1A1 block	PNC inhibitor	12-hLO inh	IMPase inh	HPGD block
O=S(=O)(NCc1cn2ccsc2n1)c1cccs1	2%[38.3 µM]	-1%	-15	2%	-3	-12%
CC(C)=CCC/C(C)=C/CO/N=C1/C[C@@H](O)[C@@H](O)[C@@H]2[C@@H]3C(=O)N(c4cccc(Oc5ccccc5)c4)C(=O)[C@H]3CC[C@@H]12	/	-4%[13.5 µM]	/	/	/	/
Cc1[nH]c(=S)sc1Cc1ccc(Cl)c(Cl)c1	2%	25µM*	-4	?	/	16µM*
O=C(CSc1nc(-c2ccco2)cc(C(F)(F)F)n1)N1CCN(Cc2ccccc2)CC1	24%[38.3 µM]	16µM*	31	-2%	1	?
COc1ccccc1C(=O)O/N=C(\N)c1ccccc1Cl	-7%	-3%	-2	0%	/	28µM*
CN(C)c1ccc(C2N(c3ccc(Cl)cc3)C(=O)C3CCCN32)cc1 (stereo not given)	15%[38.3 µM]	0.79µM*	-14	4%	2	-16%
O=C(Nc1ccccc1)c1ccccc1OCC(O)CN1C(=O)c2ccccc2S1(=O)=O (stereo not given)	14%[38.3 µM]	?	6	-7%	-8	-17%
Cc1nnc(SCc2ccc(Cl)c(Cl)c2)s1	13%	3%	/	/	/	/
COc1cc(NC(=O)CSc2nc(C)c(C(=O)Nc3ccccc3)c(-c3ccc(OC)c(OC)c3)c2C#N)c(OC)cc1Cl	/	/	/	/	-6	/
CC1=C(C(=O)OC(C)C)C(c2cccs2)n2ncnc2N1 (stereo not given)	6%[38.3 µM]	7%	-11	0%	7	-6%
Cc1ccc(S(=O)(=O)/C=C\C#N)cc1	37%	0.011µM*	/	-9%	12	3.5µM*
CCC(CC)NC(=O)c1cc([N+](=O)[O-])ccc1N1CCOCC1	/	?	1	-7%	1	/
COC(=O)CSc1nc2sc3c(c2c(=O)n1Cc1ccccc1)CCC(C(C)(C)C)C3 (stereo not given)	/	/	/	/	-4	/
CCc1ccc(-c2cn3nc(C)c(C)nc3n2)cc1	7%[38.3 µM]	2.8µM*	?	-5%	-2	-3%
CCC(=O)/C=C1/Sc2ccccc2N1CC	-4%	3.5µM*	4	-5%	5	28µM*
CCCNC(=O)OC[C@@H]1O[C@H](CCO/N=C\[C@@H](OC)[C@H](C)/C=C\CC(=O)OC)C=C[C@@H]1Oc1ccc(OC)cc1	/	-6%[13.5 µM]	/	/	/	/
CCc1ccc(C(=O)N2CCCC2)s1	7%	?	?	2%	1	16µM*
c1ccc2c(NC3CC3)nc(-c3ccoc3)nc2c1	3%	-2%	/	/	/	/

Source: PubChem BioAssay
